Screening results (PubChem BioAssay)
D2 ag-1 – activates the human D2 dopamine receptor. P14416. DiscoveRx PathHunter D2 beta-arrestin, luminescence, 90 min; 100% = 57 uM dopamine signal. activation, % (test concentration not listed). 360,000 tested, 0.084% active. AID 624465; in the data active = activation above about 40%
Target sequence (P14416 whole entry, looked up): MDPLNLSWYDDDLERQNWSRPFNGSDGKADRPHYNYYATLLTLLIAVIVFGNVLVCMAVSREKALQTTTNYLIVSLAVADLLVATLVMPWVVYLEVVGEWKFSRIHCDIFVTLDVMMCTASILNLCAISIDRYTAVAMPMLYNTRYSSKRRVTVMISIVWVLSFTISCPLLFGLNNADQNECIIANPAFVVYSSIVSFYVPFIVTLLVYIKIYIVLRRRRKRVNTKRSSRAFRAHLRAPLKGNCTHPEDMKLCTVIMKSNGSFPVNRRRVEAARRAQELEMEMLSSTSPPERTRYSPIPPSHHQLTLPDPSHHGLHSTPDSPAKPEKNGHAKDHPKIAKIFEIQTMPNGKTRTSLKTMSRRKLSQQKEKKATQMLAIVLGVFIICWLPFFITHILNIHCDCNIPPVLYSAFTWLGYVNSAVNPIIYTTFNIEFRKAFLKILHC
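Agonist mode: compounds alone added to overnight-plated D2 PathHunter cells for 90 min at 37 C, with 57 uM final dopamine (EC100) defining full response. Beta-arrestin recruitment detected by chemiluminescent reagent, read after 1 h at ambient temperature.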
D2 antagonist – antagonists of human D2 dopamine receptor; AID 485344; 340,000 tested, 2% active; P14416; HEK293 TREx D2 cells, calcium flux, dopamine EC80; inhibition, % at 10 µM; in the data active = inhibition above about 30%; inactive = below that, where a call was filed; also: 0% is about no effect
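Compounds are added to dye-loaded, induced HEK293 T-REx cells coupled to calcium release via D2; after a 3 min kinetic read an EC80 dopamine stimulus is given and fluorescence is recorded for 3 more min.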
D2 PAM-1 – positive allosteric modulators of human D2 dopamine receptor | P14416 | HEK293 T-REx D2, calcium flux, EC20 dopamine potentiation | potentiation, % at 10 µM | 340,000 tested, 0.34% active | AID 485347;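 active = potentiation over 3 SD above the plate norm, cut at about 30% in these data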; also: 0% is about no effect
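Potentiation of an EC20 dopamine calcium response is measured in a force-coupled, tetracycline-inducible Hek293 Trex D2 line. Compound-only kinetic reads over 180 s flag agonists before dopamine addition.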
D2 PAM-2 – potentiates the human D2 dopamine receptor allosterically. P14416. DiscoveRx D2 beta-arrestin cells, luminescence, 90 min; 100% = 57 uM dopamine signal. potentiation, % (test concentration not listed). 360,000 tested, 0.23% active; in the data active = potentiation above about 50%
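D2 cells co-treated with compound plus 50 nM dopamine (EC20) for 90 min at 37 deg C to detect potentiation. Beta-arrestin recruitment was read as enzyme-fragment luminescence after 1 h at ambient temperature. Full response was set by 57 uM dopamine.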
D2 ag-2 – agonists of human D2 dopamine receptor; HEK293 T-REx D2 cells, calcium flux agonist mode; activation, % at 2 µM; 340,000 tested, 0.53% active; AID 485358;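 active = activation over 3 SD above normal in the single-dose calcium agonist read, cut at about 30% in these data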; also: 0% is about no effect
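In this primary screen, compounds producing a positive calcium signal within 180 s of addition to tetracycline-induced, force-coupled HEK293 Trex D2 cells are flagged; cells are dye-loaded with a no-wash calcium kit beforehand.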
* hit, by the source's call. The list is not random: actives were taken first. Their share in the collection is about 2.4%.

`COc1cc(C(O)c2nc(-c3csc4ccccc34)cs2)ccc1F` (stereo not drawn) gave D2 ag-1 3.6 and D2 PAM-2 -3.2.
Cc1nn(-c2ccccc2)c(N)c1C(O)(CSc1nccn1C)C(F)(F)F (stereo not drawn) was read as D2 ag-1 -0.5, D2 antagonist 37.5*, D2 PAM-1 -0.2, D2 PAM-2 5.6 and D2 ag-2 -0.1.
Screening COc1ccc(Cl)cc1NC(=O)CSc1cn(CC(=O)N2CCCCCC2)c2ccccc12 returned D2 PAM-1 -3.2 and D2 ag-2 0.2.
COc1ccccc1CNC(=O)CCCNC(=O)c1ccc(Cl)cc1 was read as D2 ag-1 -0.1, D2 antagonist -19.2, D2 PAM-1 30.1*, D2 PAM-2 -9.2 and D2 ag-2 -0.4.
Screening Clc1ccc(OCCN2CCCCC2)cc1Cl returned D2 ag-1 -2.0, D2 antagonist 102.9*, D2 PAM-1 -26.0, D2 PAM-2 -31.3 and D2 ag-2 0.4.
Cc1cccc(CSc2nc(-c3cccs3)ccc2C#N)c1 was read as D2 PAM-1 -1.6 and D2 ag-2 0.0.
Screening Cc1cc(NC(=O)c2cccs2)ncc1NC(=O)c1cccc(F)c1 returned D2 ag-1 -2.7, D2 antagonist -17.3, D2 PAM-1 3.2, D2 PAM-2 -1.7 and D2 ag-2 0.0.
`CCC(COC)Oc1cc(NCc2ccccc2)c2ncn(C(C)C)c2c1` (stereo not drawn) gave D2 ag-1 64.8*, D2 antagonist -4.6, D2 PAM-1 15.1, D2 PAM-2 2.0 and D2 ag-2 -0.3.
`CSc1cccc(NC(=O)C2CCCN(S(=O)(=O)c3cnc[nH]3)C2)c1` (stereo not drawn) gave D2 ag-1 -2.7, D2 antagonist 30.6*, D2 PAM-1 -19.2, D2 PAM-2 6.2 and D2 ag-2 -0.2.
O=C(NCCCN1CCCC1=O)c1cccc(S(=O)(=O)N2CCCCC2)c1 was read as D2 ag-1 7.6, D2 antagonist 38.3*, D2 PAM-1 3.0, D2 PAM-2 -0.9 and D2 ag-2 0.1.
`Cc1ccc(S(=O)(=O)N(C)C)cc1NC(=O)C1CCCC1` gave D2 ag-1 -10.7, D2 antagonist -8.8, D2 PAM-1 -11.2, D2 PAM-2 -26.6 and D2 ag-2 1.1.
For COc1ccccc1N(CC(=O)NCc1ccco1)C(=O)CCC(=O)Nc1ccccn1 the results were D2 ag-1 -0.8, D2 antagonist -6.7, D2 PAM-1 31.8*, D2 PAM-2 3.0 and D2 ag-2 -1.0.
`CC(Oc1ccc(Br)cc1)C(=O)NC1CCN(Cc2ccccc2)CC1` (stereo not drawn) gave D2 ag-1 -5.0, D2 antagonist 64.4*, D2 PAM-1 2.3, D2 PAM-2 -32.4 and D2 ag-2 -0.4.
O=C(O)CCn1c(SCc2ccccc2)nc2ccccc21 was read as D2 ag-1 -1.2, D2 antagonist -0.5, D2 PAM-1 -5.1, D2 PAM-2 -12.2 and D2 ag-2 0.2.
Screening Cc1c(C(=O)Nc2cccnc2Cl)oc2ccccc12 returned D2 ag-1 -2.5, D2 antagonist -22.8, D2 PAM-1 -8.9, D2 PAM-2 -8.6 and D2 ag-2 -1.9.
`CCc1ccc(OCC(=O)NCC(c2ccc(Cl)cc2)N2CCOCC2)cc1` (stereo not drawn) gave D2 PAM-1 8.5 and D2 ag-2 -2.0.
For C[C@H](CO)N1C[C@H](C)[C@@H](CN(C)Cc2ccncc2)OCCCC[C@H](C)Oc2ccc(NC(=O)CCCN(C)C)cc2C1=O the results were D2 ag-1 -4.2 and D2 PAM-2 -9.1.
For C=CCNC(=O)COC(=O)c1cccnc1Nc1ccccc1F the results were D2 ag-1 -1.8, D2 antagonist 6.0, D2 PAM-1 3.7, D2 PAM-2 2.7 and D2 ag-2 -0.1.
For CC(=O)c1cccc(CN2CCN(Cc3ccc(C)cc3)C(CCO)C2)c1 (stereo not drawn) the results were D2 ag-1 -6.1, D2 antagonist 54.6*, D2 PAM-1 -27.3, D2 PAM-2 -31.8 and D2 ag-2 0.5.
`O=C(Nc1ccc(F)c(Cl)c1)c1cc(S(=O)(=O)N2CCCc3ccccc32)ccc1F` gave D2 PAM-1 1.6 and D2 ag-2 0.1.
Screening O=C(C[n+]1ccc2ccccc2c1)Nc1cc(C(F)(F)F)ccc1Cl returned D2 ag-1 -1.3, D2 antagonist 53.7*, D2 PAM-1 -21.3, D2 PAM-2 -33.5 and D2 ag-2 0.7.
For CCn1ccc2c(OCC(=O)NCc3ccc(C)cc3)cccc2c1=O the results were D2 PAM-1 -0.5 and D2 ag-2 0.0.
`COc1ccccc1N1CCN(Cc2ccc(OC)c(OC)c2OC)CC1` gave D2 ag-1 1.5, D2 antagonist 80.8*, D2 PAM-1 -29.8, D2 PAM-2 -43.7 and D2 ag-2 0.6.
CNc1oc(-c2cccs2)nc1C#N was read as D2 ag-1 0.0 and D2 PAM-2 9.3.
CC(=O)c1cccc(NC(=O)COC(=O)c2ccc3c(c2)OCCO3)c1 was read as D2 ag-1 -0.6, D2 antagonist 39.1*, D2 PAM-1 -10.5, D2 PAM-2 -15.2 and D2 ag-2 -0.2.
CC(C)CNc1ncnc2c1sc1nc(N3CCOCC3)c3c(c12)CC(C)(C)OC3 was read as D2 ag-1 -3.3, D2 antagonist 32.9*, D2 PAM-1 4.5, D2 PAM-2 1.9 and D2 ag-2 -0.1.
Screening COc1ccccc1OCCCCN1CCN(c2ccccc2OC)CC1 returned D2 ag-1 -2.7, D2 antagonist 3.9, D2 PAM-1 7.4, D2 PAM-2 -35.9 and D2 ag-2 0.9.
Screening CCn1c(C)c(C2N3CC4(C)CN2CC(C)(C3)C4=O)c2ccccc21 (stereo not drawn) returned D2 PAM-1 2.8 and D2 ag-2 -0.5.
For Cc1nn(-c2ccccc2)c(C)c1NC(=O)COC(=O)[C@@H](NC(=O)c1ccccc1)C(C)C the results were D2 ag-1 -2.2, D2 antagonist 35.9*, D2 PAM-1 -5.2, D2 PAM-2 6.0 and D2 ag-2 -0.6.
For Nc1nc(CN2CCN(Cc3ccccc3)CC2)nc(N2CCCc3ccccc32)n1 the results were D2 ag-1 -1.8, D2 antagonist 63.4*, D2 PAM-1 -22.7, D2 PAM-2 -6.3 and D2 ag-2 0.0.
Screening N#CCCCSc1ncccc1-c1nc2ccccc2[nH]1 returned D2 ag-1 -0.1, D2 antagonist -5.6, D2 PAM-1 4.4, D2 PAM-2 1.0 and D2 ag-2 0.3.
Screening COc1ccc(C(=O)N2CCN(Cc3cc(OC)ccc3OC)CC2)cc1 returned D2 ag-1 0.5, D2 antagonist -36.1, D2 PAM-1 -24.9, D2 PAM-2 -2.8 and D2 ag-2 0.2.
For CCOC(=O)Cc1ccc2sc(-c3ccccc3)nc2c1 the results were D2 ag-1 1.8, D2 antagonist 32.2*, D2 PAM-1 5.4, D2 PAM-2 -5.6 and D2 ag-2 -1.0.
